Each structure is given as a SMILES string. Values without a mark were called inactive. Inconclusive results are not listed. Active and inactive are the calls of the source. Unless noted, the rule behind the calls is not given here.

We go through 39 compounds from PubChem BioAssay.

Sequence of ATP-dependent translocase ABCB1 (Homo sapiens) (P08183 whole entry, looked up): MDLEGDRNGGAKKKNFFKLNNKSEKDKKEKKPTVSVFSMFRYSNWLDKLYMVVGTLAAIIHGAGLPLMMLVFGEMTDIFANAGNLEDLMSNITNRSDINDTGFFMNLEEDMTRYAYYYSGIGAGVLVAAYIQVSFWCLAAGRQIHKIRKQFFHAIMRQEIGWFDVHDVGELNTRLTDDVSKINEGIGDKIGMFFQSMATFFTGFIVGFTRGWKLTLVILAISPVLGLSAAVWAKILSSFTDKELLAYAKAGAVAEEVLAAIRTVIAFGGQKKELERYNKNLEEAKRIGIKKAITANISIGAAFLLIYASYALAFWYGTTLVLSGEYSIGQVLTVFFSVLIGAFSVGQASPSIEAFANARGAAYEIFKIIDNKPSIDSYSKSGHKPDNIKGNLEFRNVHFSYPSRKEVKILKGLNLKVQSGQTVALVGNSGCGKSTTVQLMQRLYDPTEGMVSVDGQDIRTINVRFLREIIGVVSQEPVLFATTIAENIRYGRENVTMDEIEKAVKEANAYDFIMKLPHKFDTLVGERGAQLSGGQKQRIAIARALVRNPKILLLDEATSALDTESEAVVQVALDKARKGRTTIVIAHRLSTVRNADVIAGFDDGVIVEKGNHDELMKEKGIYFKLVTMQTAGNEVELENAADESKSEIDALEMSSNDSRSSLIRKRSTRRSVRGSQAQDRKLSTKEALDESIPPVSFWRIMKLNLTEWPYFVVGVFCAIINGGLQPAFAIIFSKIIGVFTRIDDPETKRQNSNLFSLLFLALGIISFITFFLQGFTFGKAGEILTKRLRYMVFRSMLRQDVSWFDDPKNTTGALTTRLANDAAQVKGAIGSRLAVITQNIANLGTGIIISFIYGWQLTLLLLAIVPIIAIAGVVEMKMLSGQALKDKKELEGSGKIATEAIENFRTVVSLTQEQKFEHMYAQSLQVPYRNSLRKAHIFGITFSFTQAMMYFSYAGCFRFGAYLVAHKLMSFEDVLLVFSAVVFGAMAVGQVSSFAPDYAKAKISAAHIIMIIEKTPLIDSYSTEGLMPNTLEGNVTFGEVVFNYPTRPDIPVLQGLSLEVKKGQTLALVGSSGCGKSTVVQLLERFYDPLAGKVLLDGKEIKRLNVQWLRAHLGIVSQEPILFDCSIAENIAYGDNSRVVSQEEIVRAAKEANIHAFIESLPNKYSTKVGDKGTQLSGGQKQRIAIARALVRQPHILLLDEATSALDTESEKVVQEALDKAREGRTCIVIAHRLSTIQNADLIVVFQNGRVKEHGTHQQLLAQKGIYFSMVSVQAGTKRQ

The first assay has as its target ATP-dependent translocase ABCB1 (Homo sapiens) (UniProt P08183). Nature of the assay: MDR1 (ABCB1) efflux transporter inhibition, cell-based (AID 377; in the data active = fluorescence slope change above about 50%). Particulars: MDR1-expressing cells, fluorescent substrate accumulation slope; hits give high values; concentration not given here.
Take `c1ccc2c(c1)CCCc1cc(NCCN3CCOCC3)nnc1-2`: the fluorescence slope change was 77.5% (active).
On the same count and under the same terms, for `COC(=O)C1=CO[C@@H](C)[C@H]2CN3CCc4c([nH]c5ccccc45)[C@@H]3C[C@H]12` the value was 76.8% (active); for `Cc1n[nH]c(=O)[nH]c1=O`, 50.5% (active); for `O[C@@H]1[C@@H](O)C=C2CCN3Cc4cc5c(cc4[C@H]1C23)OCO5` (some centres undefined), 10.1%.
The same measure, in the same setting: for `COC(=O)[C@H]1[C@H]2C[C@@H]3c4[nH]c5cc(OC)ccc5c4CCN3C[C@H]2C[C@@H](OC(=O)/C=C/c2cc(OC)c(OC)c(OC)c2)[C@@H]1OC` the value was 61% (active); for `C[C@H](CCC(=O)NCC(=O)O)[C@H]1CC[C@H]2[C@@H]3[C@H](O)C[C@@H]4C[C@H](O)CC[C@]4(C)[C@H]3C[C@H](O)[C@]12C`, 91% (active).
Consider `COc1c(O[C@@H]2O[C@H](CO)[C@@H](O)[C@H](O)[C@H]2O)cc2c(c1OC)-c1ccc(SC)c(=O)cc1C(NC(C)=O)CC2` (some centres undefined), for which the fluorescence slope change was 56.6% (active).
Turning to `CO[C@@H]1[C@@H](OC(N)=O)[C@@H](O)C(Oc2ccc3c(O)c(NC(=O)c4ccc(O)c(CC=C(C)C)c4)c(=O)oc3c2C)OC1(C)C` (some centres undefined), the fluorescence slope change is 82.3% (active).
In the case of `COc1ccc2c(OC)c3ccoc3nc2c1OC`, the fluorescence slope change was 16.3%.
`C[N+]1(C)C[C@@H](O)C[C@H]1C(=O)[O-]`: the fluorescence slope change was 28.3%.
Turning to `COc1c(O)cc2c(c1O)C1OC(CO)C(O)C(O)C1OC2=O` (centres undefined), the fluorescence slope change was 18.9%.

Tested on in another assay: not listed separately
As to the kind of experiment: hESC survival regulators, cell-based (AID 493140).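 Note: cells exposed to compounds for four days before counting.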 Particulars: human embryonic stem cell survival screen; hits give high values.
Take `c1ccc2c(c1)CCCc1cc(NCCN3CCOCC3)nnc1-2`: the survival is 2.75.
Same read-out and setting: to `COC(=O)C1=CO[C@@H](C)[C@H]2CN3CCc4c([nH]c5ccccc45)[C@@H]3C[C@H]12` belongs 10.5; to `CCCCC[C@H](O)/C=C/[C@@H]1[C@@H](CC(=O)CCCCC(=O)O)[C@@H](O)C[C@H]1O`, 129; to `CCCCCCCCCCCCCCCC(=O)OCC(COP(=O)(O)O)OC(=O)CCCCCCCCCCCCCCC` (centres undefined), 95.5.
As for `Cc1n[nH]c(=O)[nH]c1=O`, the survival is 3.58.
As for `CCCCCCCCCCCCCCC[C@@H](O)[C@@H](N)CO`, the survival is 56.7.
As for `CCCCC/C=C\C[C@@H](O)/C=C/C=C/C=C\[C@@H](O)CCCC(=O)O`, the survival was 102.
Consider `CCCCCCCCCCCCCCC[C@@H](O)[C@H](CO)NC(C)=O`, for which the survival was 81.5.
On the same count and under the same terms, to `CCCCCC(=O)/C=C/[C@H]1[C@H](O)CC(=O)[C@@H]1C/C=C\CCCC(=O)O` belongs 92.3; to `CCCCCCCCCCCCC(O)C(=O)O` (centres undefined), 71.7; to `CCCCC[C@H](O)/C=C/[C@H]1OC(O)C[C@H](O)[C@@H]1C/C=C\CCCC(=O)O` (some centres undefined), 96.2.
Take `O[C@@H]1[C@@H](O)C=C2CCN3Cc4cc5c(cc4[C@H]1C23)OCO5` (some centres undefined): the survival is 0.583.
`COC(=O)[C@H]1[C@H]2C[C@@H]3c4[nH]c5cc(OC)ccc5c4CCN3C[C@H]2C[C@@H](OC(=O)/C=C/c2cc(OC)c(OC)c(OC)c2)[C@@H]1OC`: the survival was 9.58.
`CCCCCCCC/C=C\CCCCCCCC(=O)OCC(CO)OC(=O)CCCCCCC/C=C\CCCCCCCC` (centres undefined): the survival was 88.4.
Take `CCCCCCCCCCCCCCCC(=O)NCCc1ccc(O)c(O)c1`: the survival was 69.7.
Regarding `CCCCC[C@H](O)/C=C/[C@@H]1[C@@H](C/C=C\CCCC(=O)O)[C@@H](O)C[C@@H]1O`, the survival is 97.2.
In the case of `CCCCCCCCCCCCCCCCOC[C@H](COP(=O)([O-])OCC[N+](C)(C)C)OC(=O)NC`, the survival is 80.6.
In the case of `C[C@H](CCC(=O)NCC(=O)O)[C@H]1CC[C@H]2[C@@H]3[C@H](O)C[C@@H]4C[C@H](O)CC[C@]4(C)[C@H]3C[C@H](O)[C@]12C`, the survival is 14.6.
On to `CCCCCCCCCC(=O)OCC(CO)OC(=O)CCCCCCCCC` (centres undefined), for which the survival was 93.4.
Turning to `O=C(O)CCC/C=C\C[C@@H]1[C@@H](/C=C/[C@@H](O)COc2cccc(C(F)(F)F)c2)[C@H](O)C[C@@H]1O`, the survival is 118.
For the compound `CCCCC[C@H](O)/C=C/[C@@H]1[C@@H](CCCCCCC(=O)O)[C@@H](O)C[C@H]1O`, the survival is 96.8.
Consider `CCCCC[C@H](O)/C=C/[C@@H]1[C@H]2C/C(=C/CCCC(=O)O)C[C@H]2C[C@H]1O`, for which the survival was 59.9.
Take `COc1c(O[C@@H]2O[C@H](CO)[C@@H](O)[C@H](O)[C@H]2O)cc2c(c1OC)-c1ccc(SC)c(=O)cc1C(NC(C)=O)CC2` (some centres undefined): the survival is 8.17.
For `CCCCC(C)(O)C/C=C/[C@H]1[C@H](O)CC(=O)[C@@H]1CCCCCCC(=O)O` (some centres undefined), the survival is 92.9.
Consider `CCCCCCCC/C=C\CCCCCCCCOC[C@H](COP(=O)([O-])OCC[N+](C)(C)C)OC(C)=O`, for which the survival was 95.4.
On the same count and under the same terms, to `COc1ccc2c(OC)c3ccoc3nc2c1OC` belongs 3.67; to `CCCCCCCCCCCCCCCCCCOC[C@@H](O)COP(=O)([O-])OCC[N+](C)(C)C`, 71.2.
For the compound `C=C1CC[C@H](O)C/C1=C/C=C1\CCC[C@]2(C)[C@@H]([C@H](C)CC[C@@H](O)C(C)(C)O)CC[C@@H]12`, the survival was 80.4.
As to `CCCCC[C@H](O)/C=C/[C@@H]1[C@@H](C/C=C\CCCC(=O)O)[C@H]2CO[C@@H]1C2`, the survival was 104.
Same read-out and setting: to `CCCCC/C=C\C[C@@H](O)/C=C/C=C\C/C=C\CCCC(=O)O` belongs 89.3; to `C=C1C(c2ccc(C)cc2)=CCc2cc(C)cc(C)c21`, 98.5.
In the case of `C[N+]1(C)C[C@@H](O)C[C@H]1C(=O)[O-]`, the survival was 7.
Same read-out and setting: for `CCCCCC(O)/C=C/C=O` (centres undefined) the value was 101; for `CCCCCCCCCCCCCCCC(=O)C1=C(O)C(CO)OC1=O` (centres undefined), 98.2; for `CCCCC[C@H](O)/C=C/[C@@H]1[C@H]2C/C(=C/CCCC(=O)O)O[C@H]2C[C@H]1O`, 102.
Turning to `CCCCCCCCCCCCCCCCCCOC[C@H](COP(=O)([O-])OCC[N+](C)(C)C)OC(C)=O`, the survival was 83.4.
For `COC(C)(C)CCCC(C)C/C=C/C(C)=C/C(=O)O` (centres undefined), the survival was 91.1.
Still for that read-out and setting: for `COc1c(O)cc2c(c1O)C1OC(CO)C(O)C(O)C1OC2=O` (centres undefined) the value was 2.17.
